Activity calls are given as the source filed them. How the source made its calls: active means hit-call score of the fitted dose curve at least 0.9, where 1 is the maximum; inactive means score below 0.9.
How the values were obtained:
Details in all cases: mRNA level, 48 h; actives raise or lower the signal
[1] = read-out: MicroRNA 122 (MIR122), gene 406906; assay: LTEA_HepaRG_MIR122: Life Technologies and Expression Analysis (LTEA) Assay for MicroRNA 122 (MIR122) using HepaRG (AID 2283516); further: the transcript read is the microRNA miR-122
Procedure, shortened: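 Expression measured by microfluidic qRT-PCR with three housekeeping genes for normalisation, after 48 h treatment of HepaRG cultures. Eight concentrations (top 100 uM, half-log steps, 0.5% DMSO vehicle) in duplicate; gain or loss fitted relative to vehicle.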

[2] = read-out: matrix metalloproteinase-10 (MMP10), MMP10 (gene 4319); assay: LTEA_HepaRG_MMP10: Life Technologies and Expression Analysis (LTEA) Assay for matrix metalloproteinase-10 (MMP10) using HepaRG (AID 2283517)
Procedure, shortened: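 Transcript levels come from Fluidigm qRT-PCR normalized to three housekeeping genes, with curves fitted bidirectionally against 0.5% DMSO. Human HepaRG cells were dosed for 48 hours at concentrations up to 100 uM.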

MYC, MYC (gene 4609) = assay: LTEA_HepaRG_MYC: Life Technologies and Expression Analysis (LTEA) Assay for MYC using HepaRG (AID 2283518)
Procedure, shortened: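 qRT-PCR read-out of MYC transcript (Fluidigm TaqMan, housekeeping-normalized) after 48 h chemical exposure of HepaRG cells; eight concentrations, top 100 uM, half-log steps. Bidirectional curve fitting against 0.5% DMSO vehicle baseline.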

[3] = read-out: matrix metalloproteinase-3 (MMP3), MMP3 (gene 4314); assay: LTEA_HepaRG_MMP3: Life Technologies and Expression Analysis (LTEA) Assay for matrix metalloproteinase-3 (MMP3) using HepaRG (AID 2283519)
Procedure, shortened: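 qRT-PCR read-out of MMP3 mRNA (normalised to three housekeeping genes) in HepaRG liver cells after 48 h chemical exposure; 8-point half-log series, top 100 uM, 0.5% DMSO vehicle. Bidirectional curve fitting against DMSO baseline.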

[4] = read-out: Paternally Expressed 10 (PEG10), PEG10 (gene 23089); assay: LTEA_HepaRG_PEG10: Life Technologies and Expression Analysis (LTEA) Assay for Paternally Expressed 10 (PEG10) using HepaRG (AID 2283520);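 on AC50: differentiated HepaRG human liver cells in serum-free induction medium with 0.5% DMSO; PEG10 transcript by qRT-PCR normalised to ACTB GAPDH and POLR2A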
Procedure, shortened: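 PEG10 transcript measured by Fluidigm qRT-PCR, normalized to three housekeeping genes, in HepaRG cells treated 48 h (highest 100 uM, half-log steps, 0.5% DMSO vehicle). Cells plated 48 h before switching to serum-free induction medium.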

[5] = read-out: Nuclear factor NF-kappa-B p105 subunit (Homo sapiens) (UniProt P19838); assay: LTEA_HepaRG_NFKB1: Life Technologies and Expression Analysis (LTEA) Assay for Nuclear Factor Kappa B Subunit 1 (NFKB1) using HepaRG (AID 2283521)
Procedure, shortened: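 Human HepaRG cells receive eight half-log concentrations, highest 100 uM, for 48 h. NFKB1 expression is then quantified by qRT-PCR and analysed for up- or down-regulation relative to 0.5% DMSO vehicle.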

[6] = read-out: Protein phosphatase 2A (PPP2R4), PTPA (gene 5524); assay: LTEA_HepaRG_PPP2R4: Life Technologies and Expression Analysis (LTEA) Assay for Protein phosphatase 2A (PPP2R4) using HepaRG (AID 2283522)
Procedure, shortened: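 Expression was quantified by Fluidigm qRT-PCR normalised to three housekeeping genes after 48 h treatment. Human HepaRG cells received an 8-point series from 100 µM downward by half-logs, in duplicate with 0.5% DMSO vehicle and 1 mM phenobarbital as induction control.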

[7] = read-out: Phosphatase and tensin (PTEN), PTEN (gene 5728); assay: LTEA_HepaRG_PTEN: Life Technologies and Expression Analysis (LTEA) Assay for Phosphatase and tensin (PTEN) using HepaRG (AID 2283523)
Procedure, shortened: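 HepaRG, 48 h exposure, 8-pt half-log series from 100 uM top, 0.5% DMSO vehicle, duplicates. Readout: Fluidigm qRT-PCR of PTEN transcript; housekeeping normalization (ACTB, GAPDH, POLR2A). Gain or loss fitted relative to DMSO baseline.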

[8] = read-out: solute carrier (SLC22A1), SLC22A1 (gene 6580); assay: LTEA_HepaRG_SLC22A1: Life Technologies and Expression Analysis (LTEA) Assay for solute carrier (SLC22A1) using HepaRG (AID 2283524);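 on AC50: differentiated human HepaRG liver cells in serum-free induction medium; TaqMan qRT-PCR normalized to ACTB GAPDH and POLR2A housekeeping genes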
Procedure, shortened: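 qRT-PCR readout (TaqMan, Fluidigm arrays) of SLC22A1 transcript, normalized to three housekeeping genes; bidirectional curve fit relative to 0.5% DMSO vehicle. Differentiated human HepaRG cells, 48 h chemical exposure, top concentration 100 uM, half-log steps, eight points.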

[9] = read-out: Pyruvate Dehydrogenase Kinase 4 (PDK4), PDK4 (gene 5166); assay: LTEA_HepaRG_PDK4: Life Technologies and Expression Analysis (LTEA) Assay for Pyruvate Dehydrogenase Kinase 4 (PDK4) using HepaRG (AID 2283525)
Procedure, shortened: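 HepaRG (human liver line), 48 h chemical exposure, 8-pt half-log CRC top 100 uM, 0.5% DMSO vehicle, duplicates. Readout: TaqMan qRT-PCR of PDK4 mRNA, housekeeping-normalized; gain/loss fit relative to DMSO baseline.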

Measured: AC50

Nuclear factor NF-kappa-B p105 subunit (Homo sapiens), sequence (P19838 whole entry, looked up): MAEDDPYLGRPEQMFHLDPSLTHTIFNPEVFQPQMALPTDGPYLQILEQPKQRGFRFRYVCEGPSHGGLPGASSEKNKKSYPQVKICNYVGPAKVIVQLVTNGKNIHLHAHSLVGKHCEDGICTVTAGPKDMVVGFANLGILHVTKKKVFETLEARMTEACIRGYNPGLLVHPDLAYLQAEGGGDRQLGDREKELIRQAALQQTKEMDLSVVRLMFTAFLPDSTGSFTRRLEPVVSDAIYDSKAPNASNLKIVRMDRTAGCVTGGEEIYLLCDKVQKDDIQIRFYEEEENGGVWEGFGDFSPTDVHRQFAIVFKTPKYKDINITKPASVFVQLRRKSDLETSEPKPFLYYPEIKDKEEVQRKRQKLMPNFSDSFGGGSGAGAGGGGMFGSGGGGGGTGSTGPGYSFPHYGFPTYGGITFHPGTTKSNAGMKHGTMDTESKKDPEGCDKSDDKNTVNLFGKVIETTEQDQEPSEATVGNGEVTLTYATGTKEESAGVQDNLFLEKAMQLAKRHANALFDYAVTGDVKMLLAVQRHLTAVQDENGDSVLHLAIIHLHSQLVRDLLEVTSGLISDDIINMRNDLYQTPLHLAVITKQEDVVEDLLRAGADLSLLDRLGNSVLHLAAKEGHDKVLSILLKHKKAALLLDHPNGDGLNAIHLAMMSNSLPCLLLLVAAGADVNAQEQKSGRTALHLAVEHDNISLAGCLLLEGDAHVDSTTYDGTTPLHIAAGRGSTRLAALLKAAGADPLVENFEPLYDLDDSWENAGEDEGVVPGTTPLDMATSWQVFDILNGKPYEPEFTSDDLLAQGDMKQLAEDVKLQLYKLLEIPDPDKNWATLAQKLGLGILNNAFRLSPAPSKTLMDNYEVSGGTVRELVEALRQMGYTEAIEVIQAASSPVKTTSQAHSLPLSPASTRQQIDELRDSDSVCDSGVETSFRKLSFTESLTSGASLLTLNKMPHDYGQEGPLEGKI

O=C(O)c1ccccc1-n1cc(C(=O)O)c(=O)c2cc(Nc3c(F)cc(F)cc3Cl)c(Cl)cc21
active: [4] 21.1 µM
inactive: all other assays above

OC12N=C(c3ccccc3)SC1Cc1cc(Cl)ccc12 (stereo unspecified)
inactive: [3] | [6] | [7]
active: [1] 12.1 µM | [2] 72.8 µM | MYC, MYC (gene 4609) 16.1 µM | [4] 11.8 µM | [8] 40.5 µM | [9] 8.96 µM

Cc1oc2c(NC(=O)c3c(Cl)cccc3Cl)cccc2c1C(C)(C)O
inactive: [3] | [6] | [7]
active: [1] 38.6 µM | [2] 70.8 µM | MYC, MYC (gene 4609) 50 µM | [4] 3.27 µM | [8] 50 µM | [9] 14.9 µM

CC(=O)N1CCN(c2ccc(OC[C@H]3CO[C@](Cn4ccnc4)(c4ccc(Cl)cc4Cl)O3)cc2)CC1
inactive: [5]
active: [1] 13.3 µM | [2] 16.7 µM | MYC, MYC (gene 4609) 15.4 µM | [3] 24 µM | [4] 42.5 µM | [6] 76.6 µM | [7] 78.8 µM | [8] 13.3 µM | [9] 11 µM

CO[C@H]1/C=C/O[C@@]2(C)Oc3c(C)c(O)c4c(O)c(c(/C=N/N5CCN(C)CC5)c(O)c4c3C2=O)NC(=O)/C(C)=C\C=C\[C@H](C)[C@H](O)[C@@H](C)[C@@H](O)[C@@H](C)[C@H](OC(C)=O)[C@@H]1C
not listed: [4]
inactive: all other assays above

O=C=NCCCCCCN=C=O
inactive: all assays above

CN(C)C(=O)C1(N2CCCCC2)CCN(CC[C@@]2(c3ccc(Cl)c(Cl)c3)CN(C(=O)c3ccccc3)CCO2)CC1
inactive: [3] | [4] | [7] | [9]
active: [1] 10.9 µM | [2] 77.1 µM | MYC, MYC (gene 4609) 21.4 µM | [5] 80.3 µM | [6] 27.2 µM | [8] 27.6 µM

Cc1ccc(C(C)C)cc1
not listed: [5]
inactive: all other assays above

CC(C)(O)c1ccc(CNC(=O)c2cccnc2Oc2ccc3nonc3c2)cc1
inactive: all assays above

CCN(Cc1cccnc1)C(=O)c1cccc(Cl)c1[C@]1(C)C(=O)N(Cc2ccc(OC)cc2OC)c2ccc(Cl)cc21
active: [1] 18.1 µM | [2] 17.7 µM | MYC, MYC (gene 4609) 25.3 µM | [4] 10.2 µM | [5] 26.5 µM | [6] 10.8 µM | [8] 21.7 µM | [9] 22.3 µM
inactive: [3] | [7]

CCCCCCCCN(C)CCCCCCCC
inactive: all assays above

NC(=O)c1nc(-c2cccc(-c3cc(F)ccc3OCC(F)(F)C(F)(F)F)c2)n[nH]1
active: [3] 5.48 µM | [5] 82.8 µM | [7] 80.5 µM | [8] 15.8 µM
not listed: [4]
inactive: all other assays above

COc1cccc([C@H](O)C2CCN(CCc3ccc(F)cc3)CC2)c1OC
active: [4] 9.92 µM
inactive: all other assays above

Oc1ccccc1
not listed: [5]
inactive: all other assays above

CCO[Si](CCCNC(N)=O)(OCC)OCC
not listed: [5]
inactive: all other assays above

OCCO
inactive: all assays above

CC(C)(C)c1csc(-c2cc3cc(OCc4ccccc4CC(=O)O)ccc3o2)n1
active: [1] 90.7 µM | [2] 32.8 µM | MYC, MYC (gene 4609) 32 µM | [3] 85.6 µM | [4] 50 µM | [6] 85.2 µM | [7] 80.1 µM | [8] 25 µM | [9] 12 µM

CCCCCCCCCCCCO
not listed: [5]
inactive: all other assays above

Clc1cc(Cl)c2c(c1)N=C1CCCCCN1C2
active: [9] 12.6 µM
inactive: all other assays above
